Inconclusive results are not listed. Entries that show only a call come without a potency. Active and inactive are the calls of the source. Calls follow the shape of the dose curve; as a rule, active = well fitted activation curve with a large enough effect in the repeat runs; inconclusive = weak or mixed curves, or effect the other way; inactive = no such curve, though single readings can be large or run the other way.
Potency is read from the fitted curve at half-maximal effect.

This experiment can be described thus: qHTS assay to identify small molecule agonists of the retinoic acid receptor (RAR) signaling pathway (AID 1159553). As to conditions: C3RL4 RARE luciferase reporter, agonist, 6 h; series mostly up to 73.3 µM. From the text:
National Center for Advancing Translational Sciences [NCATS] NIH Chemical Genomics Center [NCGC] U.S. Environmental Protection Agency [EPA] National Institutes of Environmental Health Sciences [NIEHS] National Toxicology Program [NTP] Assay overview: All-trans Retinoic acid (atRA) is the potent natural metabolite of retinol and plays an important role in normal embryonic development and maintenance of cellular phenotype in adult animals. atRA is the activating ligand for the retinoic acid receptors (RARs) which form heterodimers with retinoid X receptors (RXRs) on the retinoic acid response element (RARE). Through activation of the RAR/RXRs nuclear receptors, atRA regulates the transcription of a large number of protein-coding genes and regulatory RNAs. Intracellular levels of atRA are controlled by the retinol signaling pathway (RSP) that regulates the biosynthesis and catabolism of atRA to maintain physiological levels. Chemicals that interfere with the RSP can cause abnormal intracellular levels of atRA and therefore are potential developmental toxicants. To assess compounds for the potential adverse effect on embryonic development through interfering with retinol signaling, a cell-based RARE luciferase reporter gene assay was used. C3RL4 cell line (OARSA/CFSAN/FDA, Laurel, MD) was used to screen Tox21 10K compound library for identifying activators of the RSP.
Assay Protocol Summary: C3RL4 cells were seeded at 1,000/well in 5 uL of assay medium into white solid 1,536-well tissue culture plates (Greiner Bio-One North America Inc. Monroe, NC) using a Multidrop Combi (Thermo Scientific, Waltham, MA) dispenser. After incubation at 37 C and 5% CO2 for an overnight, 23 nL of compounds dissolved in DMSO, positive control or DMSO only were transferred by a Pintool station (Kalypsys, San Diego, CA). After 6 hr incubation at 37 C and 5% CO2, 5 uL of Amplite Luciferase reagent (AAT Bioquest Inc. Sunnyvale, CA) was added to each assay plate using a Flying Reagent Dispenser (FRD) (Aurora Discovery, San Diego, CA). Luminescence was quantified on a ViewLux plate reader (PerkinElmer, Waltham, MA) after 30 min incubation at room temperature.
Background: In qHTS, concentration-response curves come from the screen itself.
As to `CCCCCCCCCCCCCCN(C)C`, the Potency result is “inactive”.

Take `CC[C@H]1OC(=O)[C@H](C)[C@@H](O[C@H]2C[C@@](C)(OC)[C@@H](O)[C@H](C)O2)[C@H](C)[C@@H](O[C@@H]2O[C@H](C)C[C@H](N(C)C)[C@H]2O)[C@](C)(O)C[C@@H](C)CN(C)[C@H](C)[C@@H](O)[C@]1(C)O`: the Potency result is “inactive”.

As to `CCCCC(CC)COS(=O)(=O)O` (stereo not given), the Potency result is “inactive”.

With `Oc1ccc2c(c1)Cc1ccccc1-2`, the Potency is 13.7 µM (active).

As for `CCOc1ncc(F)c(=O)[nH]1`, the Potency entry is “inactive”.

Take `O=C(O)CCS`: the Potency entry was “inactive”.

For `CC(=O)NNC(C)=O`, the Potency result was “inactive”.

On to `C1CCCCC1`, for which the Potency result was “inactive”.

Consider `CCNc1nc(N)nc(Cl)n1`, for which the Potency result is “inactive”.

On to `CC(C)(C)C(O)/C=C/c1ccc2c(c1)OCO2` (stereo not given), for which the Potency was 29.8 µM (active).

Regarding `O=C1OC(=O)c2c(Br)c(Br)c(Br)c(Br)c21`, the Potency result is “inactive”.

Turning to `Cc1ccc(NC(=O)N(C)C)cc1NC(=O)N(C)C`, the Potency entry was “inactive”.

In the case of `CNC1CCCN(c2c(F)cc3c(=O)c(C(=O)O)cn(C4CC4)c3c2OC)C1` (stereo not given), the Potency entry was “inactive”.

Consider `CCCCCCCC/C=C\CCCCCCCC(=O)OCCO`, for which the Potency result was “inactive”.

In the case of `CC(C)c1ccc(C(=O)N=C(N)N)cc1S(C)(=O)=O`, the Potency entry was “inactive”.

Take `CCC1CCC(CCC(=O)O)C1` (stereo not given): the Potency entry is “inactive”.

Take `COC(=O)c1sccc1S(N)(=O)=O`: the Potency entry was “inactive”.

`CCN(CC)CCOC(=O)C(c1ccccc1)c1ccccc1`: the Potency entry is “inactive”.

For the compound `COc1ccc(/C=C/C(=O)c2ccc(OC)cc2OC)cc1`, the Potency is 29.8 µM (active).

Regarding `CC(C)OC(=O)c1ccccc1C(=O)OC(C)C`, the Potency result is “inactive”.

For `O=C(O)c1cccc(Oc2ccccc2)c1`, the Potency entry was “inactive”.

Regarding `[Cl][Nd]([Cl])[Cl]`, the Potency entry is “inactive”.

For the compound `C=C(C)c1ccccc1`, the Potency result was “inactive”.

On to `c1ccc(CNc2ncnc3c2ncn3C2CCCCO2)cc1` (stereo not given), for which the Potency is 4.33 µM (active).

For `CC1CCCC(=O)C1=O` (stereo not given), the Potency result is “inactive”.

For `CCCCC[C@H](O)/C=C/[C@H]1[C@H](O)CC(=O)[C@@H]1C/C=C\CCCC(=O)O`, the Potency result was “inactive”.

For `Cc1ccccc1S(N)(=O)=O`, the Potency result was “inactive”.

Regarding `CCC(CO)(CO)[N+](=O)[O-]`, the Potency entry was “inactive”.

As to `CCCOC(=O)c1c(Cl)c(Cl)c(Cl)c(Cl)c1C(=O)OCCC`, the Potency entry was “inactive”.

For `CCOC(=O)C(C)O` (stereo not given), the Potency entry is “inactive”.

With `CN1C(CSCC(F)(F)F)Nc2cc(Cl)c(S(N)(=O)=O)cc2S1(=O)=O` (stereo not given), the Potency entry is “inactive”.

Regarding `BrC(Br)C(Br)Br`, the Potency entry is “inactive”.

For `CCCc1nc2c(C)cc(-c3nc4ccccc4n3C)cc2n1Cc1ccc(-c2ccccc2C(=O)O)cc1`, the Potency result is “inactive”.

In the case of `COc1cc(NS(=O)(=O)c2ccc(N)cc2)nc(C)n1`, the Potency entry was “inactive”.

As to `CC(C)(C)CCCCCCOC(=O)c1ccccc1C(=O)OCCCCCCC(C)(C)C`, the Potency entry is “inactive”.

Consider `CC(C)(O)CCc1ccccc1`, for which the Potency entry was “inactive”.

Regarding `COC(=O)CC(C(C)=O)C(=O)OC` (stereo not given), the Potency entry is “inactive”.

With `Nc1c(Cl)cc(Cl)cc1[N+](=O)[O-]`, the Potency entry was “inactive”.

Turning to `C=CCOC(=O)COCCC(C)C`, the Potency entry is “inactive”.

As for `CCCCCCCCCCCCCCCCCC(=O)OCC(CC)CCCC` (stereo not given), the Potency result is “inactive”.

The record behind these values is PubChem BioAssay (Tox21).
